A selection: hits, their analogues and other compounds. The true share with any hit is near 7.8%.
VACV Venus inh – inhibitors of vaccinia virus (Venus reporter); Vaccinia virus Venus reporter expression, fluorescence; Potency, µM (titrated, usually from 36.5 µM), inactives show at the top dose activity change, negative = inhibition, most hits filed as inhibitors; 330,000 compounds, 0.46% hits; AID 720580; calls by dose curve; tested in A549 cells; note: potency is the fitted concentration of half-maximal effect; nearly all actives have a fitted effect of over 30% in size
Lassa entry inh – blocks Lassa virus binding to or entry into cells | Lassa virus pseudotype entry inhibition, cell reporter | Potency, µM (top dose mostly 37.9 µM), inactives show top-dose activity change, negative = inhibition, most hits filed as inhibitors | 300,000 compounds, 1.2% hits | AID 540256; calls by dose curve; tested in HEK293 cells; note: potency is the fitted concentration of half-maximal effect; nearly all actives have a fitted effect of over 50% in size
VACV mCherry inh – inhibitors of vaccinia virus infection (mCherry reporter signal); AID 720579; Vaccinia virus mCherry reporter infection, fluorescence; 310,000 compounds, 0.63% hits; Potency, µM (top dose mostly 36.5 µM), for the others: at the top dose activity change, negative = inhibition, actives largely listed as inhibitors; calls by dose curve; tested in A549 cells; note: potency is the fitted concentration of half-maximal effect; nearly all actives have a fitted effect of over 35% in size
HCV inh – inhibitors of hepatitis C virus infection; Potency, µM (titrated, usually from 41.8 µM), for inactives: top-dose activity change, negative = inhibition, hits mostly inhibitors; 340,000 compounds, 3.4% hits; AID 651820; Huh7.5.1 HCVcc-Cre infection, luciferase reporter, 44 h; active = well fitted inhibition curve with a large enough effect; inconclusive = small, poorly fitted or top-dose-only effect, or another doubt; inactive = no such curve, though single readings can be large or run the other way; note: potency is the fitted concentration of half-maximal effect
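Luciferase read-out (15 sec integration) after a 15 min room-temperature substrate step quantifies HCVcc-Cre infection. Cells, 1,000 per well, had compound added 4 h post-plating, then virus at ~0.5 moi, and were cultured 44 h.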
Marburg entry inh – Marburg virus entry inhibition | AID 540276 | Potency, µM (top dose mostly 37.8 µM), inactives show at the highest dose activity change, negative = inhibition, actives largely listed as inhibitors | 300,000 compounds, 1.8% hits | Marburg virus pseudotyped entry inhibition, cell reporter; calls by dose curve; tested in HEK293 cells; note: potency is the fitted concentration of half-maximal effect
HCMV inh – blocks human cytomegalovirus replication; HFF cells, HCMV-luciferase reporter, 72 h; hits give low values; activity change, negative = inhibition, % at 57.5 µM; 410,000 compounds, 4.5% hits; in the data active = activity change below about -60%; inconclusive = no clear call, values can overlap the other calls; inactive = above about -39%
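After 16 h attachment at 37C, HFF cells received test compound and HCMV-luciferase (1 PFU/cell); reporter luminescence read 72 h later, data normalized against buffer-only and known inhibitor Salinomycin.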
* hit, by the source's call; i = inactive; ? = inconclusive; . = no result given; [ ] = another dose, or the depositor's remark. % is set by controls: 0 for no effect and ±100 for the full control effect.

SMILES | VACV Venus inh | Lassa entry inh | VACV mCherry inh | HCV inh | Marburg entry inh | HCMV inh
COc1ccc(OC)c(N/C=C/C(=C(C#N)C#N)N(C)C)c1 | -15% | -6%[46.1 µM] | -21% | ? | ? | -68*
CCOC(=O)c1c(NC(=O)CSc2nc3cc(Cl)ccc3s2)sc(C(C)=O)c1C | . | 10% | . | -10% | 25% | -61*
CC(=O)Nc1ccc(SCC(=O)c2cc(C)n(Cc3cccs3)c2C)cc1 | -8% | ? | -12% | -12% | ? | -77*
Cc1ccc(-n2c(Cl)c(Cl)nc(Cl)c2=O)cc1 | ? | 7.3µM* | ? | 7.1µM* | ? | .
COc1ccc(-c2noc3ccccc23)cc1 | . | . | . | . | . | 4
COc1ccc(OCCSc2nnc(CCNC(=O)c3ccc(Cl)c(Cl)c3)n2C)cc1 | . | 22% | . | 0% | 6% | 5
COc1cc(OC)c(C(=O)O/N=C(\N)c2ccc(C)cc2)cc1OC | -22% | ? | i | 11µM* | 7.9µM* | 20
O=C(CCCc1ccccc1)NCCc1ccccc1 | . | . | . | -3% | . | 34
COc1cc([C@@H]2C(C#N)=C(N)Oc3cc(C)n(CCc4ccccc4)c(=O)c32)cc2c1OCO2 | . | . | . | . | -22% | .
CCOc1cc(CNCCc2ccc(S(N)(=O)=O)cc2)ccc1OCc1ccc(Cl)cc1 | 11µM* | ? | . | ? | ? | -103*
Cc1ccc(NC(=O)CN2C(=O)C3(SCC(=O)N3c3cccc(Cl)c3)c3ccccc32)cc1C (centres undefined) | -7% | ? | ? | . | . | -65*
O=C(CCl)N(c1ccccc1)c1ccccc1 | -8% | ? | i | 8.9µM* | ? | -98*
COc1ccc(CC(NC(C)=O)C(=O)NC2CCN(S(=O)(=O)c3ccc(NC(C)=O)cc3)CC2)cc1 (centres undefined) | -17% | 20%[46.1 µM] | -16% | -7% | ? | -3
COc1ccc(CCNCC2C(Oc3ccc(Cl)cc3)C(=O)N2c2ccccc2C)cc1OC (centres undefined) | -23% | 5%[46.1 µM] | i | ? | 11µM* | ?
CCOC(=O)C(=O)C1(C(=O)OCC)Oc2cc(OC)cc(OC)c2C(=O)C1c1ccccc1 (centres undefined) | 43% | . | 40% | . | . | .
O=C(CN1C(=O)CC(c2ccco2)Sc2ccccc21)Nc1cccc(C(F)(F)F)c1 (centres undefined) | -13% | . | -11% | . | ? | -8
COc1ccc(OCC(=O)O/N=C(\N)Cc2ccc(Cl)cc2)cc1 | -12% | 2% | -19% | 5% | -20%[46.1 µM] | 43
CC(NC1=CC(=O)c2cccnc2C1=O)C(O)c1ccccc1 (centres undefined) | 10µM* | ? | ? | ? | 11µM* | -99*
Cc1cccc(OCC(=O)Nc2ccc(N3CCN(C(=O)c4ccco4)CC3)cc2)c1C | -17% | -11%[46.1 µM] | i | -22% | ? | -10
CCC(C)NC(=O)c1ccc2c(c1)N=C(C)c1cc(C)ccc1S2 (centres undefined) | -20% | -17%[46.1 µM] | -23% | . | ? | -72*
CCOc1ccc(N2C(=O)c3n[nH]c(-c4cccs4)c3C2c2cccc(F)c2)cc1 (centres undefined) | -25% | ? | -26% | . | ? | -18
COC(=O)c1sc(NC(=O)c2ccc([N+](=O)[O-])o2)c(C#N)c1C | . | . | . | 11µM* | 6% | 0
COc1cc2c(cc1OC)C(C)N(C(=O)c1cc3c(s1)-c1c(C)cccc1OC3)CC2 (centres undefined) | . | -20% | . | ? | -3% | ?
CC1(C)Cc2nc3sc4c(OCc5ccccc5)ncnc4c3cc2CO1 | . | 0% | . | 6% | 15% | -8
Cc1cccc(-n2c(CNC(=O)c3cccc(F)c3)nnc2SCC(=O)Nc2ccccc2F)c1 | -8% | ? | -8% | . | ? | -2
SMILES | VACV Venus inh | Lassa entry inh | VACV mCherry inh | HCV inh | Marburg entry inh | HCMV inh
O=C(c1ccco1)N1CCN(c2ncnc3c2nnn3Cc2ccccc2Cl)CC1 | -29% | -13% | -11% | ? | -25% | -32
COc1ccc(OC)c(NC(=O)N2CC3CCCN3c3ccccc32)c1 (centres undefined) | -14% | 6%[46.1 µM] | -16% | . | . | -2
COc1cc(CN2CCOc3ccc(C(O)c4cccnc4)cc3C2)cc(OC)c1 (centres undefined) | 5% | . | -10% | . | . | .
CC(C)Cc1ccc(CN2CCCC(NC(=O)c3cnc4ccccn4c3=O)C2)cc1 (centres undefined) | -9% | ? | 0% | -11% | -18%[46.1 µM] | -23
CC(Sc1nnc(C2CC2)n1C1CC1)C(=O)c1ccc(Br)cc1 (centres undefined) | -12% | -1% | -2% | 21% | -12% | -62*
Cc1cc(C(=O)CSc2n[nH]c(N)n2)c(C)n1-c1ccc(F)cc1 | . | -11% | . | -28% | ? | ?
O=c1c2ccccc2nnn1CSc1nc2cc(Cl)ccc2c(=O)n1Cc1ccco1 | . | -2% | . | 20% | 6% | 31
O=c1c(-c2ccccc2)coc2c(CN3CCCCC3)c(O)ccc12 | . | . | . | 1% | . | -25
Cn1c(=O)c2c(c3ccccc31)OC(=O)CC2c1cccc(F)c1 (centres undefined) | -11% | -17%[46.1 µM] | -16% | . | -22%[46.1 µM] | 12
CCSc1nc2n(n1)C(c1ccc(Cl)cc1Cl)C(C(=O)Nc1ccccc1C)=C(C)N2 (centres undefined) | ? | 3%[46.1 µM] | ? | . | . | -91*
O=C(CSc1ccc2ccccc2c1Br)Nc1cccc(S(=O)(=O)NC2=NCCCCC2)c1 | 10µM* | ? | ? | -22% | ? | 5
Oc1ccccc1N1CCN(C(=S)Nc2ccc(SC(F)F)cc2)CC1 | -15% | 5µM* | -19% | ? | ? | ?
CC1CCC(C(C)C)C(OC(=O)COC(=O)c2ccccc2N)C1 (centres undefined) | -11% | ? | -5% | 9% | -4% | -16
CCOn1c(=O)c(-c2ccc(Cl)cc2)[n+]([O-])c2ccccc21 | . | 9% | . | 5% | 13% | -9
COc1cccc(NC(=O)c2sc3nc(C)c(C(=O)Nc4ccc(C)cc4C)c(-c4ccc(C)o4)c3c2N)c1 | -5% | ? | -1% | . | ? | -4
ON=C1c2ccccc2-c2ccc(Br)cc21 | -16% | 7% | -24% | ? | 27% | -63*
O=c1c2ccccc2sn1-c1ccccc1F | ? | . | -14% | . | . | -109*
CN(C)c1nc(SCc2ccccc2)nc(N2CCOCC2)n1 | . | -1% | . | ? | -10% | 25
CCN1C(=O)N(S(=O)(=O)c2ccc(C)cc2)C(c2ccccc2)C(C(=O)OC)=C1C (centres undefined) | . | . | . | . | 17%[14.2 µM] | .

Assay outcomes from PubChem.
